Source: PubChem BioAssay
DAX1 inh-1: inhibitors of DAX1 repression of SF-1 activated StAR promoter | HEK293T StAR-luciferase reporter, SF-1/DAX-1 repression relief | inhibition, % at 6.8 µM | hit rate 1.1% among 370,000 | AID 652010;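 active means inhibition above the mean over all tested compounds plus 3 SD, cut at about 3.6% in these data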;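 further: 0% = DAX-1 cells with DMSO and 100% = cells lacking DAX-1 with DMSO; higher inhibition means more luminescence from relief of DAX-1 repression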
ssDAF-12 act: activates DAF-12 receptor from parasite S. stercoralis. hit rate 1% among 370,000. HEK293 ssDAF-12/GRIP1 lit1-tk-luc reporter, luminescence; % of 3 µM dafachronic acid response. activation, % at 6.8 µM. AID 652126;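 active means activation above the mean over all tested compounds plus 3 SD, cut at about 0.9% in these data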;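 further: 0% = DMSO-only wells and 100% = 3 µM delta7-dafachronic acid wells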
DAX1 inh-2: inhibitors of human orphan nuclear receptor DAX1 (NR0B1); hit rate 0.99% among 340,000; inhibition, % at 6.75 µM; HEK293 Gal4-DAX1 luciferase reporter, luminescence; P51843;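 active means inhibition above the mean over all tested compounds plus 3 SD, cut at about 4.2% in these data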;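 further: 0% = DAX1-transfected cells with DMSO and 100% = empty-vector control cells with DMSO; inhibition shows as a rise in luminescence from relieved DAX1 repression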
Target sequence (P51843 207-470 limits assumed): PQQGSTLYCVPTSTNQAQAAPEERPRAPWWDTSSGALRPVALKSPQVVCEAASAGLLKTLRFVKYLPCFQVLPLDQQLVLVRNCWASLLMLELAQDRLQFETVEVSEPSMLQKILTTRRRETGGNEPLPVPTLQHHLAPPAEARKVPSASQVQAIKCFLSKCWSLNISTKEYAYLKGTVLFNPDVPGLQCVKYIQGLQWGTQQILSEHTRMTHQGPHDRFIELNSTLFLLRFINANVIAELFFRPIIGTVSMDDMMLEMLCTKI
hgDAF12 agonist: agonists of H. glycines DAF-12 nuclear receptor; AID 687014; activation, % at 6.8 µM; hit rate 1.8% among 370,000; HEK293 GAL4-hgDAF12 UAS-luciferase reporter, agonist luminescence; normalized to butyrate control;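 active means activation above a cutoff set at the mean of all screened compounds plus 3 SD, cut at about 10% in these data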;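 further: 0% = DMSO wells and 100% = sodium butyrate wells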
hcDAF12 agonist: activates DAF-12 receptor from parasite H. contortus. hit rate 1.4% among 370,000. activation, % at 6.8 µM. HEK293 hcDAF-12 lit1-tk-luc reporter, luminescence; 0% DMSO, 100% Δ7-dafachronic acid;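 active means activation above the mean of all tested compounds plus 3 SD, cut at about 5.5% in these data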;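 further: 100% = response to 3 µM Δ7-dafachronic acid high control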
AHR act: human AHR activation | hit rate 2.5% among 320,000 | AID 2796 | activation, % at 5 µM | AHR-responsive luciferase reporter cells, luminescence; in the data active means activation above about 47%;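 further: 0% = vehicle wells and 100% = reference agonist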
* hit, by the source's call; nt = no result given. A selection: hits, their analogues and other compounds. The true share with any hit is near 5.7%.

SMILES	DAX1 inh-1	ssDAF-12 act	DAX1 inh-2	hgDAF12 agonist	hcDAF12 agonist	AHR act
c1coc(-c2nnc(-c3ccc4c(c3)OCO4)o2)c1	3.7*	0	nt	13*	3	nt
O=C(Nc1ccccn1)c1ccc2c(c1)OCCO2	4.2*	0	2	13*	3	-4
C=CCC(=O)NC(C)c1cnn(-c2ccccc2C)c1C (configuration not stated)	-1	1.0*	1	2	3	3
O=C(NC1CCCCCC1)c1ccc(CN2CCOCC2)cc1	1	0	4.6*	8	3	3
Cc1ccsc1/C=N/n1c(-c2cccnc2)n[nH]c1=S	-1	-2	2	2	-1	60*
Cc1nn(C)c(C(=O)Nc2cccc(Nc3ccccc3)c2)c1[N+](=O)[O-]	-2	-2	0	0	-2	-4
O=C(COC(=O)c1cnccn1)NCCc1ccccc1	-1	-1	1	0	-1	1
CC(=O)n1c2ccccc2c2nc(NC(C)C)sc21	0	0	1	2	3	45
Cc1ccc(NC(=O)Cc2nc(CSc3nnc(-c4ccc5c(c4)OCO5)o3)cs2)cc1	1	0	-1	3	2	50*
COC(=O)N1C(=O)[C@@](c2ccc(OC)cc2)(C(C)C)N1C(=O)OC	nt	nt	1	nt	nt	1
Oc1ccccc1-c1nc(N2CCCC2)c2ccccc2n1	0	-1	1	-2	-1	-1
O=C(N/N=C/c1ccc(Cl)c([N+](=O)[O-])c1)c1cnccn1	0	-2	1	-1	-2	8
O=C(O)c1cc(NC(=O)C2CCCO2)cc(NC(=O)C2CCCO2)c1 (configuration not stated)	0	-1	-2	2	-1	1
CN(c1ccc(OCC(=O)OCC(=O)NC2CCCC2)cc1)S(=O)(=O)c1ccc2ccccc2c1	1	1.2*	0	1	3	0
NC(=O)c1sc(=S)n(-c2ccc(Br)cc2)c1N	-1	0	1	1	6.5*	37
CC1CCN(C(=O)CSc2nc3ccccc3s2)CC1	2	0	4.6*	12*	6.5*	15
O=C(Nc1nc(=O)c2ccccc2s1)c1ccccc1	2	0	1	9	5	7
CC(C)(C)C1CCC(=NNC(=S)Nc2cccnc2)CC1 (configuration not stated)	1	3.8*	1	0	-1	29
O=C(Nc1ccc(Cl)cc1)Nc1cccc(C(=O)O)c1	3	-1	nt	12*	5	-12
CCOc1ccc(NC(=O)C2CCCN(c3cnccn3)C2)cc1 (configuration not stated)	0	-1	-1	0	4	64*
C=CCOc1nc(-c2ccccc2Cl)nc2ccccc12	0	1.4*	3	1	2	25
CC1=NN(c2ccccc2)C(=O)/C1=C/c1c(O)n(-c2ccc(F)c(Cl)c2)[nH]c1=O	nt	nt	nt	nt	nt	49*
O=C(NCCc1cn2ccccc2n1)c1ccc(Br)o1	1	-1	-1	6	-1	7
COc1cc(-c2cc(NC=O)c3ncc(-c4ccc(C(C)=O)cc4)n3c2)ccc1O	-1	-1	nt	11*	-3	nt
Cc1noc(C)c1C(=O)N1CCN(C(=O)c2sc3cc(Cl)ccc3c2Cl)CC1	0	0	0	1	-1	0
SMILES	DAX1 inh-1	ssDAF-12 act	DAX1 inh-2	hgDAF12 agonist	hcDAF12 agonist	AHR act
CN(C)c1ccc(/C=N/NC(=O)c2nonc2N)cc1[N+](=O)[O-]	0	0	0	4	0	16
CC(C)CC(=O)N1CCN(C(=O)c2ccco2)CC1	1	-1	-2	2	5.7*	1
COC(=O)c1c(NC(=O)c2nc3ccccc3s2)sc2c1CCN(C(C)=O)C2	nt	nt	-1	nt	nt	40
S=C(NCc1ccccn1)Nc1ccc(Br)cc1Cl	2	0	5.6*	6	1	7
COc1ccccc1/C=C1\SC(=S)N(CCC(=O)NNC(=O)c2ccccc2O)C1=O	nt	nt	-1	nt	nt	56*
Cc1ccccc1C(=O)Nc1ccccc1-n1cccc1	0	-1	0	1	1	5
Clc1ccc(OCCn2ccnc2)c(Br)c1	0	-1	0	0	0	33
Cc1c(CC(=O)Nc2ccc(Cl)cc2)sc2ccc(Cl)cc12	0	-1	6.4*	2	0	2
S=C(NCCc1ccccc1)Nc1ccc(Cl)cc1	1	0	0	11*	1	21
Cc1cc(NC(=O)c2ccc(F)cc2)no1	1	-1	2	4	4	-5
CC(C)(C)c1ccccc1NC(=O)Nc1nc(C(N)c2ccccc2)cs1 (configuration not stated)	0	-1	nt	-2	-1	nt
CNC(=S)n1cnc(N)n1	0	-1	0	1	0	-1
CCCn1c(=O)c(Cc2ccccc2)c(O)c2ccccc21	1	-1	0	1	-2	-2
COc1ccc(CCNC2CC(=O)N(CCc3ccccc3)C2=O)cc1 (configuration not stated)	0	-2	4.5*	-2	-1	-1
CCCOC(=O)c1ccc(NC(=O)C(=O)NCC2CCCO2)cc1 (configuration not stated)	0	-1	0	2	0	0
CCCCCCCOc1ccc(C(=O)Nc2cccnc2)cc1	0	-2	-1	-2	-3	0
O=C(CSc1nc2[nH]ncc2c(=O)[nH]1)Nc1nccs1	0	7.5*	nt	-1	2	13
COC(=O)C1=C(C)N(c2ccc(OC)cc2)C(C)=C(C(=O)OC)C1c1ccccc1	0	0	4.9*	0	1	1
CC1=CC(c2ccccc2)n2nc(N)nc2N1 (configuration not stated)	-1	-1	0	2	1	5
COc1ccc2c(c1)C1=NN(/C(C)=C\C(C)=O)C(c3ccccc3)C1CC2 (configuration not stated)	-1	0	0	2	3	84*
CC1(C)CC(=O)C(Sc2ccccc2)=C(O)C1	0	-1	2	0	0	-2
N/C(=N\c1nc2ccccc2o1)NC(=O)c1ccccc1NC(=O)c1ccccc1	0	-1	0	0	-1	66*
CC(C)Cn1c(N)c(C(=O)COC(=O)c2cc(F)cc(F)c2)c(=O)n(C)c1=O	0	-1	-2	-1	0	-1
CC(C)CC(=O)Nc1ccc(-c2cn3ccsc3n2)cc1	3	0	-1	11*	2	28
O=C(NN1C(=O)C2C3C=CC(C4CC34)C2C1=O)c1cccc(Cl)c1 (configuration not stated)	-1	-1	1	3	-1	-1
CCOC(=O)c1ccc(N=Cc2nc(-c3ccccc3)oc2OC(C)=O)cc1	0	-1	2	2	0	5
O=C(Nc1ccc(-c2nc3ccccc3o2)cc1)c1ccc(N2CCOCC2)c([N+](=O)[O-])c1	1	-1	1	3	-1	54*
